Data as given in PubChem BioAssay (NCATS).
Records with an inconclusive call do not appear. Activity calls are given as the source filed them. Unless noted, calls come from the whole dose curve; as a rule, active = well fitted curve in either direction with a large enough effect (not every such curve was filed as active); inconclusive = small, poorly fitted or top-dose-only effect, or another doubt; inactive = flat fitted curve, though single readings scatter.

Assays:
[1] = target: Lysosomal acid glucosylceramidase (Homo sapiens) (UniProt P04062); assay: Glucocerebrosidase-p2 (AID 348; in the data active = potency below about 10 µM; note: potency is the fitted concentration of half-maximal effect); conditions: purified GBA, blue fluorogenic substrate, 40 min
Outline: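 Compounds titrated from 0.6 nM upwards against 0.2 nM enzyme in pH 5.9 citric acid/KH2PO4, taurocholate, tween-20; blue fluorogenic substrate 80 uM, 40 min room temperature, stopped and read Ex 365/Em 440 for AC50.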

[2] = AP1 Signaling Pathway (AID 357); conditions: ME-180 AP-1-bla reporter, EGF-induced, beta-lactamase ratio, 5 h; at 7.69 µM (top of the series) unless noted; note: % is set by controls: 0 for no effect and ±100 for the full control effect
Outline: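 ME-180 cells with beta-lactamase reporter under AP-1 response element, stimulated with EC50 EGF; compounds tested in titration series, 5 h at 37 °C. CCF4 substrate added 2.5 h at room temperature; 460/530 nm emission ratio gave %activity and AC50.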

[3] = target: Cytochrome P450 1A2 (Homo sapiens) (UniProt P05177); assay: p450-cyp1a2 (AID 410; calls by dose curve; note: potency is the fitted concentration of half-maximal effect); conditions: recombinant CYP1A2, luciferin-ME demethylation, luminescence; series mostly up to 57 µM
Outline: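 Inhibition was calculated relative to 57 uM furafylline (full inhibition). The reaction used human CYP1A2 at 20nM with Luciferin-ME at its Km, 100uM, driven by an NADPH-regenerating system for 60 min at room temperature.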

[4] = target: Glucocorticoid receptor (Homo sapiens) (UniProt P04150); assay: GR-EFC Redistribution (AID 451; calls by dose curve; note: potency is the fitted concentration of half-maximal effect); conditions: CHO-K1 GR-EFC translocation, beta-gal luminescence, 2 h
Outline: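 CHO-K1 cells expressing nuclear EA and GR-ED fragments of b-gal; compounds titrated up to 46 uM final, 2 h at 37 C. GR nuclear translocation read as complemented b-gal luminescence after 1 h RT detection.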

[5] = target: Mitogen-activated protein kinase 10 (Mus musculus) (UniProt Q61831); assay: JNK3 AlphaScreen Assay (AID 530); conditions: JNK3 lysate, c-Jun phosphorylation; series mostly up to 57.1 µM;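 note: kinase came from lysate of stimulated human HepG2 cells; signal reports phosphorylation of biotinylated GST-cJun 1-79 at Ser73 with 10 µM ATP; % is set by controls: 0 for no effect and ±100 for the full control effect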
Outline: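 qHTS format: compounds tested as titrations against IL-1beta/TNF-alpha-activated HepG2 lysate JNK3 with biotin-GST-cJun substrate and 10 uM ATP at room temperature. Loss of anti-phospho-cJun AlphaScreen signal indicates inhibition.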

[6] = target: 3',5'-cyclic-AMP phosphodiesterase 4B (Homo sapiens) (UniProt Q07343); assay: qHTS Assay for Inhibitors of PDE-IV (AID 607; active = well fitted activation curve with a large enough effect in the main read-out, with a control signal flat, not every such curve was filed as active; note: % of control where 0% means no effect); conditions: HEK293 ACTOne CNG channel cells, membrane potential fluorescence; series mostly up to 22.9 µM
Outline: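 Live HEK293 cells with a modified cyclic nucleotide-gated (CNG) channel report intracellular cAMP via membrane-potential dye fluorescence (ex 535/em 590 nm). Endogenous PDE-IV was targeted. Compounds were tested at up to 22.9 uM final; RO 20-1724 100 uM served as control.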

[7] = target: Cytochrome P450 2C19 (Homo sapiens) (UniProt P33261); assay: qHTS Assay for Inhibitors and Substrates of Cytochrome P450 2C19 (AID 899; active = well fitted curve in the direction sought with a large enough effect; an effect the other way counts as inactive or inconclusive; note: potency is the fitted concentration of half-maximal effect; nearly all actives have a fitted effect of over 60% in size); conditions: recombinant CYP2C19, luciferin-H EGE luminescence; series mostly up to 57.1 µM
Outline: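 Signal comes from luciferase acting on luciferin released by CYP2C19-mediated hydroxylation of Luciferin-H EGE, 10uM (KM). Assay mix: 5nM enzyme, 50mM KPO4; 60 min at 37C with NADPH regeneration. Data normalized against 57uM ketoconazole.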

[8] = qHTS Assay for Identification of Small Molecule Agonists for Hypoxia Response Element Signaling Pathway (AID 914; active = well fitted activation curve with a large enough effect in the signal ratio, with a control signal flat, not every such curve was filed as active; the % refers to the signal ratio; note: % of control where 0% means no effect); conditions: ME-180 HRE-bla reporter, beta-lactamase ratio, CoCl2, 17 h; activation: stronger effect = higher value
Outline: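 HRE-bla ME-180 assay for agonist-like enhancement of an EC50 CoCl2 stimulus: 17 h at 37 degrees Celsius, CCF4 for 2.5 h, ratiometric 460/530 nm signal converted to %Activity and fitted to AC50.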

[9] = qHTS Assay for Lipid Storage Modulators (AID 1519; calls by dose curve); conditions: Drosophila S3 cells, BODIPY lipid droplet/cell ratio, laser cytometry, cells loaded with oleic acid; for activity change, negative = inhibition: at 57.5 µM (top of the series)
Outline: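 Cells seeded at 5,000 per well were treated with compounds over a concentration series and loaded with oleic acid (400 uM, as added). Lipid droplet fluorescence (488 nm excitation, 500-530 nm channel) was read by laser-scanning cytometry and normalized to 20 uM Triacsin C.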

[10] = Primary qHTS for small molecule stabilizers of the endoplasmic reticulum resident proteome: Secreted ER Calcium Modulated Protein (SERCaMP) assay (AID 1508630; active = well fitted curve in the direction sought with a large enough effect; an effect the other way counts as inactive or inconclusive; note: % is set by controls: 0 for no effect and ±100 for the full control effect); conditions: SH-SY5Y GLuc-SERCaMP (Gaussia luciferase released on ER calcium loss) secretion, thapsigargin, luminescence; series mostly up to 38.4 µM
Outline: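 GLuc-SERCaMP-expressing SH-SY5Y cells, pretreated 16 h with compound, are challenged with thapsigargin to empty ER calcium stores; after 4 h, coelenterazine is added directly to the medium and luminescence is imaged.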

[11] = NFAT Signaling Pathway (AID 444); conditions: Jurkat NFAT-bla M1, carbachol, beta-lactamase ratio, 5 h; at 7.69 µM (top of the series) unless noted;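 note: carbachol stimulus at about its EC50 of 1 µM final; % is set by controls: 0 for no effect and ±100 for the full control effect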
Outline: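 Jurkat cells with NFAT-driven β-lactamase reporter and co-expressed M1 receptor, stimulated with carbachol (final 1 uM, ~EC50), compound titration, 5 h at 37 °C. CCF4 loaded 1 h at RT; 460/530 nm ratio gave %activity and AC50.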

[12] = Stat Signaling Pathway (AID 446); conditions: ME-180 (cervical carcinoma) SIE beta-lactamase reporter, IL-6 stimulated, 5 h; at 7.69 µM (top of the series) unless noted
Outline: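 IL-6/STAT signaling read in ME-180 cells via an SIE beta-lactamase reporter. Stimulus was 40 pM IL-6 (its AC50) for 5 hrs, so both activation and inhibition register.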

[13] = target: Glucocorticoid receptor (Homo sapiens) (UniProt P04150); assay: GR-GFP Redistribution (AID 450;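 active = compounds whose dose series gives a full or clear partial fitted curve of increased nuclear translocation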; note: potency is the fitted concentration of half-maximal effect); conditions: U2OS GR-GFP nuclear translocation, laser cytometry, 2 h
[14] = Confirmation and Secondary Assay for Modulators of Hemoglobin Beta Chain Splicing at IVS2 654 locus (AID 910; active = well fitted curve in the direction sought with a large enough effect; an effect the other way counts as inactive or inconclusive;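 note: HeLa cells stably carrying EGFP split by mutant beta-globin IVS2-654 intron; % of control where 0% means no effect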); conditions: HeLa EGFP-654 splicing reporter, GFP fluorescence, 48 h; series mostly up to 38.3 µM
Outline: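 HeLa cells stably expressing EGFP interrupted by β-globin IVS2-654 intron, seeded overnight in Opti-MEM/2% FCS, then treated 2 days at 37 °C. Restored splicing read as total peak GFP intensity per well by laser scanning cytometry (488 nm excitation, 500–520 nm emission); 500 nM antisense PNA as control.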

[15] = Confirmation and Secondary Assay for Modulators of Hemoglobin Beta Chain Splicing at IVS2 705 locus (AID 930; active = well fitted curve in the direction sought with a large enough effect; an effect the other way counts as inactive or inconclusive;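 note: HeLa cells stably expressing the EGFP-705 splicing reporter; GFP fluorescence per well restored by corrected splicing of the IVS2-705 intron in EGFP; % of control where 0% means no effect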); conditions: HeLa EGFP-705 splicing reporter, GFP fluorescence, 48 h; series mostly up to 38.3 µM
Outline: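 HeLa IVS2-705 EGFP reporter cells, 500/well, compound 2 d at 37C; correct splicing yields fluorescent EGFP. Control: 500 nM antisense PNA. Read-out: total peak GFP intensity.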

[16] = target: Ubiquitin carboxyl-terminal hydrolase 1 (Homo sapiens) (UniProt O94782); assay: Inhibitors of USP1/UAF1: Pilot qHTS (AID 504865; active = well fitted curve in the direction sought with a large enough effect; an effect the other way counts as inactive or inconclusive;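 note: rhodamine fluorescence freed from ubiquitin-rhodamine substrate followed over time; top concentration of the series differs between compounds; % is set by controls: 0 for no effect and ±100 for the full control effect; nearly all actives have a fitted effect of over 35% in size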); conditions: purified USP1/UAF1, Ub-rhodamine cleavage fluorescence; series mostly up to 54.9 µM
Outline: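 USP1/UAF1 complex at 1 nM preincubated 15 min at room temperature with compound, then Ub-Rho substrate added at 150 nM final. Fluorescence (480/540 nm) read kinetically in 50 mM HEPES pH 7.8, 0.5 mM EDTA, 1 mM TCEP, 0.1 mg/ml BSA, 0.01% Tween-20.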

[17] = measured here: cell count channel max response
[18] = measured here: lipid channel max response

Chain of Glucocorticoid receptor (Homo sapiens) (P04150 whole entry, looked up, the tested form may be a part): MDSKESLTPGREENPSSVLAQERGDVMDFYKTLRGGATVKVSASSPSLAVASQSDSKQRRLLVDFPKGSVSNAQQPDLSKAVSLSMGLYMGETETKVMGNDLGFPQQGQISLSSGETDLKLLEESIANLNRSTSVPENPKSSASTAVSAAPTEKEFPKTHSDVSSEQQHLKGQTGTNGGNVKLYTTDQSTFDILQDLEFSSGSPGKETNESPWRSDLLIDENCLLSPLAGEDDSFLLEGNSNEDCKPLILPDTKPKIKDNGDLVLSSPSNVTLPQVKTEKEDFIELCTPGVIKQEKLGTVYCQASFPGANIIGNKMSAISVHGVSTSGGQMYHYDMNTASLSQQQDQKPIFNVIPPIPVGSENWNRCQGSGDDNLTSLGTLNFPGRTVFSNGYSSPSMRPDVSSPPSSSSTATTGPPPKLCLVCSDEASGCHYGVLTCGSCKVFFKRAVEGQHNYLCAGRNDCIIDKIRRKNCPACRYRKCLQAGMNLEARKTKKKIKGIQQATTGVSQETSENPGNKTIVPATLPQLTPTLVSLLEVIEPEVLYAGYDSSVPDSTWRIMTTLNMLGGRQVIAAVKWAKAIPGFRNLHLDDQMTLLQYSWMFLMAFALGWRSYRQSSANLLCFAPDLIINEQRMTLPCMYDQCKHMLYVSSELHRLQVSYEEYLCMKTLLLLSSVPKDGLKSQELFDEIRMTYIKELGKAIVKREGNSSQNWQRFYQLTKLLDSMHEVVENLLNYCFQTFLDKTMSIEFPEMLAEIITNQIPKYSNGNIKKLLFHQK
Chain of Lysosomal acid glucosylceramidase (Homo sapiens) (P04062 whole entry, looked up): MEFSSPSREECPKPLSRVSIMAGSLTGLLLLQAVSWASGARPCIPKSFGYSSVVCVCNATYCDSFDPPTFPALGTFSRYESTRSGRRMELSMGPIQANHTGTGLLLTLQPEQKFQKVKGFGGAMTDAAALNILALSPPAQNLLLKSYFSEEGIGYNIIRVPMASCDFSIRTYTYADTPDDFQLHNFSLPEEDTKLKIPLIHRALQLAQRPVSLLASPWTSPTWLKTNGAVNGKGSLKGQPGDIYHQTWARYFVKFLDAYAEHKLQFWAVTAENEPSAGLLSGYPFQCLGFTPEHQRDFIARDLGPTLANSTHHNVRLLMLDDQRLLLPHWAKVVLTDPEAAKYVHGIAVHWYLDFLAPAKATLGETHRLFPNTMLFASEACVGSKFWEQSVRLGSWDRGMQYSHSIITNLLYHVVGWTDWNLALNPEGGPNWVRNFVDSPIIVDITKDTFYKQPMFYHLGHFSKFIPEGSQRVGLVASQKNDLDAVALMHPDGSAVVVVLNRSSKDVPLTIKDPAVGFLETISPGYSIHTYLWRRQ
Chain of 3',5'-cyclic-AMP phosphodiesterase 4B (Homo sapiens) (Q07343 whole entry, looked up): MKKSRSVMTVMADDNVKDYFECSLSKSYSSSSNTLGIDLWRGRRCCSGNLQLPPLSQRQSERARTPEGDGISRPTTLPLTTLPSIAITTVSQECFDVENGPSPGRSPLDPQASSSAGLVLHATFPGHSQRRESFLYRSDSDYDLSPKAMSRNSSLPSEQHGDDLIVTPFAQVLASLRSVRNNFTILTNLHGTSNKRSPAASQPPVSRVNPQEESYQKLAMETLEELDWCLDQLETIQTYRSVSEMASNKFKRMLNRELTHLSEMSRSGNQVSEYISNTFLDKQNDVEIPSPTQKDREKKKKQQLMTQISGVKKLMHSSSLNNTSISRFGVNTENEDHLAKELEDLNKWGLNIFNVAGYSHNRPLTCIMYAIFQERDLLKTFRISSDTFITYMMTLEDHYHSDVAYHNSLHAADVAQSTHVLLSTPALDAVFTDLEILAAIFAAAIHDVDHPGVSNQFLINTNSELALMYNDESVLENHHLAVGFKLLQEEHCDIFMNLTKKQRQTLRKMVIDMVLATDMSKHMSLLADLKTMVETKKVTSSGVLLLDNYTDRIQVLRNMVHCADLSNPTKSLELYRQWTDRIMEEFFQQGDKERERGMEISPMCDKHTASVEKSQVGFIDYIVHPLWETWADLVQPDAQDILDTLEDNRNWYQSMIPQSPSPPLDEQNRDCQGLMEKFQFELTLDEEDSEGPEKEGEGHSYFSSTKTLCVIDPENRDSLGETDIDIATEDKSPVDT
Chain of Ubiquitin carboxyl-terminal hydrolase 1 (Homo sapiens) (O94782 whole entry, looked up): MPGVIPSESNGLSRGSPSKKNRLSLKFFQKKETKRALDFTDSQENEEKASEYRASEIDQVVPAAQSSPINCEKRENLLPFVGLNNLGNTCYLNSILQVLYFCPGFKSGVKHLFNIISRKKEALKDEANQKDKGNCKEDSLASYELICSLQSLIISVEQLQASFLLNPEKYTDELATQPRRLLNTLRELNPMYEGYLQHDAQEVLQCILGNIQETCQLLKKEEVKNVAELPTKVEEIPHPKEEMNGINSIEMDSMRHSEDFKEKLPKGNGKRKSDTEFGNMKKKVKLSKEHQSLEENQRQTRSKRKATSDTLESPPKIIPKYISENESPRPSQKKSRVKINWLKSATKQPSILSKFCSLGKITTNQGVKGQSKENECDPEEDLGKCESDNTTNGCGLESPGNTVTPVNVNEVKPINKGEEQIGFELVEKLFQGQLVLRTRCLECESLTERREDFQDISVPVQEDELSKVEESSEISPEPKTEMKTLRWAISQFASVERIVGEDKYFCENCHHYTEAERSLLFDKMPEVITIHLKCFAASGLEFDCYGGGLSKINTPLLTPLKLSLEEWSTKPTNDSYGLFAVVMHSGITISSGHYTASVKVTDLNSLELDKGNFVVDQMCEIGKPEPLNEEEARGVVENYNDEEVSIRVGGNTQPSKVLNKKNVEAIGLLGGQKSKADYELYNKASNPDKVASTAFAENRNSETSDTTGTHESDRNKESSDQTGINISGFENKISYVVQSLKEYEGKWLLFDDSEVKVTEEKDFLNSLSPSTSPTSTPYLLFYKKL
Chain of Cytochrome P450 2C19 (Homo sapiens) (P33261 whole entry, looked up): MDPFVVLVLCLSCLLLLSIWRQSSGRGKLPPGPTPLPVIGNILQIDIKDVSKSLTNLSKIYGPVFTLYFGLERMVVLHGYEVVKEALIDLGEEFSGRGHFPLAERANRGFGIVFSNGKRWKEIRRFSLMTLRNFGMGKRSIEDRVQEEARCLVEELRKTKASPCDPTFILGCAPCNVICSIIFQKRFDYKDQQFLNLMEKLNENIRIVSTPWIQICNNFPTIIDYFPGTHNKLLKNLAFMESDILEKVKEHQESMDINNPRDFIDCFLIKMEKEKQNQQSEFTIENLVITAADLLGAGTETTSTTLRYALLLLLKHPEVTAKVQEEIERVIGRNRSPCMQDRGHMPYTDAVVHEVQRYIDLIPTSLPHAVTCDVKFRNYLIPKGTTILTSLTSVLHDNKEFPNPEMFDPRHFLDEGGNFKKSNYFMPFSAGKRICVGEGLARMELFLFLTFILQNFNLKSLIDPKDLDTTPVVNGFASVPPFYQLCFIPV
Chain of Cytochrome P450 1A2 (Homo sapiens) (P05177 whole entry, looked up): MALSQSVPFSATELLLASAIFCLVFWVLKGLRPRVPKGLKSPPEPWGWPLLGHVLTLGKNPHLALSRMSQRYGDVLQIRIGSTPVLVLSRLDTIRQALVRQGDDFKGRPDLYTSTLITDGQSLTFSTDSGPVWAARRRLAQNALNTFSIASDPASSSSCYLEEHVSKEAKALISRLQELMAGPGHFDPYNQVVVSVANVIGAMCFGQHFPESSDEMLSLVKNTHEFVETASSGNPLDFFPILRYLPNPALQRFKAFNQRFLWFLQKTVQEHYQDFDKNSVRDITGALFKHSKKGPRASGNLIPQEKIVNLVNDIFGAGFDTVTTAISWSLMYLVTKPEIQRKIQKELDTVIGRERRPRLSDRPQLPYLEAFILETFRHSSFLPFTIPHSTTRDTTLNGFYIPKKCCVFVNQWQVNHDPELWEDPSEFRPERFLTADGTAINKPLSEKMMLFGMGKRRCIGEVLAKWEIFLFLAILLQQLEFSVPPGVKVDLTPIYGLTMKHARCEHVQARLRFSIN

O=S(=O)(c1ccccc1)N1CCC2(CCCN(c3ccccn3)C2)CC1
25.4%: max response [9, 18]
17.9%: max response [9, 17]
inactive: Potency [1] > 11.4 µM | activity change, negative = inhibition [2] -6.83% | Potency [4] > 46 µM | Potency [5] | Potency [6] | activation [8] -11.6% | activity change, negative = inhibition [9] 5.71% | outcome [10]
active: Potency [3] 7.94 µM | Potency [7] 0.158 µM

Cc1cnc(CNc2ccnc(-c3ccc(C(=O)N(C)C)cc3)n2)cn1
15.8%: max response [9, 18]
6.03%: max response [9, 17]
inactive: Potency [1] > 11.4 µM | activity change, negative = inhibition [2] 9.07% | activity change, negative = inhibition [11] 1.49% | activity, negative = inhibition [12] 0.405% | Potency [13] > 46 µM | Potency [4] > 46 µM | Potency [5] | Potency [6] | Potency [14] | outcome [15] | activity change, negative = inhibition [9] 9.3% | Potency [16] | outcome [10]

O=C(c1ccncc1)N1CCC[C@@]2(CCN(C(c3ccccc3)c3ccccc3)C2)C1
inactive: Potency [1] > 11.4 µM | activity change, negative = inhibition [2] -4.57% | activity change, negative = inhibition [11] 17.1% | activity, negative = inhibition [12] 0.76% | Potency [4] > 46 µM | Potency [5] | activity change, negative = inhibition [9] -4.39% | outcome [10]
-3.62%: max response [9, 17]
-3.76%: max response [9, 18]

O=C(c1cc(C(F)(F)F)cc(C(F)(F)F)c1)N1CCC2(CC1)CCN(c1ccccc1)CC2
10.5%: max response [9, 17]
inactive: Potency [1] > 11.4 µM | activity change, negative = inhibition [2] 24.2% | activity change, negative = inhibition [11] -4.75% | activity, negative = inhibition [12] -7.04% | Potency [4] > 46 µM | Potency [5] | Potency [6] | activity change, negative = inhibition [9] -9.68% | outcome [10]
0.292%: max response [9, 18]

COCC(=O)N1CCC[C@@]2(CCN(c3ccccc3)C2)C1
17.9%: max response [9, 17]
inactive: Potency [1] > 11.4 µM | activity change, negative = inhibition [2] -8.85% | activity change, negative = inhibition [11] -13.7% | activity, negative = inhibition [12] 8.14% | Potency [4] > 46 µM | Potency [5] | Potency [6] | activity change, negative = inhibition [9] -2.7% | outcome [10]
18%: max response [9, 18]

COCC(=O)N1CCC[C@@]2(CCN(Cc3cc(C(F)(F)F)cc(C(F)(F)F)c3)C2)C1
inactive: Potency [1] > 11.4 µM | activity change, negative = inhibition [2] 3.75% | activity change, negative = inhibition [11] 6.67% | activity, negative = inhibition [12] 9.45% | Potency [4] > 46 µM | Potency [5] | Potency [6] | activity change, negative = inhibition [9] 5.27% | outcome [10]
7.6%: max response [9, 17]
16.2%: max response [9, 18]

COCC(=O)N1CCC[C@@]2(CCN(c3ccccn3)C2)C1
-4.94%: max response [9, 17]
inactive: Potency [1] > 11.4 µM | activity change, negative = inhibition [2] -4.6% | activity change, negative = inhibition [11] -11.3% | activity, negative = inhibition [12] -4.62% | Potency [4] > 46 µM | Potency [5] | Potency [6] | activity change, negative = inhibition [9] 2.24% | outcome [10]
-1.36%: max response [9, 18]
